Holding throughout (test): NCI-60 one-dose screen, 48 h (100 = growth as untreated, 0 = no growth, -100 = all killed)
Common to all, as to conditions: 10 µM unless noted

Assay [1] has as its system MALME-3M melanoma.
In assay [2] the test system is MDA-MB-231 breast.
In assay [3] the test system is RXF 393 renal.
Assay [4] relates to SF-268 CNS.
For assay [5], the system named is SF-295 CNS.
Assay [6] has as its system UACC-257 melanoma.
For assay [7], the system named is M14 melanoma.
Assay [8] has as its system HCT-15 colon.
Assay [9] has as its system HT29 colon.
Assay [10] deals with SNB-75 CNS.
In assay [11] the test system is SNB-19 CNS.
Assay [12] deals with U251 CNS.
For assay [13], the system named is PC-3 prostate.
Assay [14] relates to SK-MEL-5 melanoma.
In assay [15] the test system is UACC-62 melanoma.
Assay [16] concerns LOX IMVI melanoma.
Assay [17] relates to SK-MEL-28 melanoma.
For assay [18], the system named is SK-MEL-2 melanoma.
The test system of assay [19] is SF-539 CNS.

Structures are written as SMILES. Compounds without any hit were thinned out: in the full panel of roughly 83,000, 20% have a hit.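 Step 1: grow cells in 96-well plates. Step 2: add test compound at a single concentration. Step 3: incubate 48 h. Step 4: record percent growth.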 Values without a mark were called inactive. Calls of active or inactive are those of the source. How the source made its calls: active means growth percent below 10; inactive means the rest.

Take `COC(=O)[C@]1(CCSC)N[C@H](c2cn(-c3ccccc3)nc2C)[C@@H]2C(=O)N(c3ccc(C)cc3)C(=O)[C@@H]21`: the growth in assay [1] is 99%; in [2], 104%; in assay [3], 133%; in [4], 98.2%; in [5], 97%; in assay [6], 102%. Besides, the growth in [7] is 96.6%; in assay [8] it was 96.7%; in assay [9] it was 99.7%; in [10], 93.3%; in assay [11], 97.8%; in [12], 95.7%. Further, the growth in assay [13] was 98.1%; in assay [14], 115%; in [15], 102%; in [16], 97.9%; in assay [17], 109%; in assay [18] it was 101%.

For `Cc1nn(-c2ccccc2)c2nc3c(nc12)C(=O)CCC3`, the growth in assay [1] is 98%; in assay [2], 108%; in assay [3], 116%; in assay [4] it was 103%; in [6], 99.8%; in assay [7] it was 106%. Moreover, the growth in assay [8] is 88.5%; in assay [9], 99%; in assay [10], 98.2%; in assay [11] it was 104%; in assay [12] it was 102%; in assay [13], 90%. Further, the growth was 88.3% in assay [14]; 86.3% in [15]; 90.3% in assay [16]; 114% in [17]; 90% in assay [18].

Take `Cc1ccc(NC(=O)CSc2nnc3n(Cc4ccccc4)c(=O)c4c(C)c(C(N)=O)sc4n23)cc1`: the growth in [1] is 11.4%; in [2], -6.14% (active); in assay [3], 79.9%; in assay [4], 55.8%; in assay [5] it was 53%; in [6], 56.4%. The growth in assay [7] is 60.5%; in [8] it was 84.4%; in assay [9], 35%; in [10], -46.4% (active); in assay [11], 68.6%; in [12], 38.3%. The growth was 81.5% in [13]; 77.1% in assay [14]; 55.8% in assay [15]; 59.9% in [16]; 13.9% in [17]; 44.4% in [18].

In the case of `O=C1CN(CO)C(=O)CN1CO`, the growth was 103% in assay [1]; 108% in [2]; 105% in [4]; 101% in assay [5]; 115% in assay [19]; 99.8% in [6]. Further, the growth in [7] was 104%; in assay [8], 106%; in assay [9], 109%; in assay [10] it was 94.2%; in assay [11], 101%; in assay [12] it was 100%. The growth in [13] was 95.4%; in assay [15] it was 98.3%; in assay [16] it was 99.7%; in assay [17], 112%; in [18], 121%.

For `Cc1cc([N+](=O)[O-])c(C)cc1C(=O)O`, the growth in [1] was 102%; in assay [2], 110%; in [3] it was 112%; in assay [4], 99.8%; in assay [5], 96.9%; in [19], 98.5%. For the same compound, the growth is 105% in assay [6]; 100% in [7]; 97.3% in [8]; 104% in assay [9]; 101% in assay [11]; 109% in assay [12]. The growth in [13] is 99%; in assay [15], 100%; in assay [16], 103%; in assay [17], 110%; in assay [18], 114%.

In the case of `Cc1c(C(N)=O)sc2c1C(=O)N(Cc1ccccc1)C1=NN=C(c3ccc(Cl)cc3)CN12`, the growth is 58.9% in [1]; 37.3% in [2]; 51.3% in assay [3]; 38.6% in [4]; 29.1% in [5]; 53.2% in assay [19]. Also, the growth in [6] was 59.8%; in [7], 41.5%; in [8], 22.6%; in assay [9] it was 34.9%; in assay [11] it was 52.8%; in [12] it was 29.9%. The growth was 57% in assay [14]; 25.4% in assay [15]; 17.2% in [16]; 72.8% in assay [17]; 66.8% in assay [18].

As for `COC(=O)[C@]1(CCSC)N[C@H](c2cn(-c3ccccc3)nc2C)[C@@H]2C(=O)N(c3ccccc3)C(=O)[C@@H]21`, the growth in assay [1] is 105%; in assay [2], 109%; in assay [3], 109%; in [4], 114%; in assay [5], 106%; in assay [6], 113%. The growth in assay [7] is 95.9%; in [8], 112%; in [9], 103%; in [10], 86%; in [11] it was 109%; in [12] it was 105%. For the same compound, the growth is 101% in assay [13]; 101% in assay [14]; 102% in assay [15]; 96.1% in [16]; 109% in assay [17]; 121% in [18].

As to `CCCCC(C#N)C(N)=O` (stereo not given), the growth is 107% in assay [1]; 104% in [2]; 121% in [3]; 114% in [4]; 96.9% in [19]; 104% in assay [7]. Besides, the growth is 105% in assay [8]; 101% in assay [9]; 95.6% in assay [10]; 107% in assay [11]; 88.2% in [13]; 107% in [14]. Further, the growth in [15] was 102%; in assay [16], 98.4%; in [17], 107%; in assay [18], 101%.

As to `OCCOc1c(Cl)cc(Cl)cc1Cl`, the growth was 101% in assay [1]; 87.3% in assay [2]; 103% in assay [4]; 100% in [5]; 102% in [19]; 90.3% in assay [6]. The growth was 107% in [7]; 104% in [8]; 110% in assay [9]; 62.2% in [10]; 94.2% in assay [11]; 103% in [12]. The growth in [13] was 101%; in assay [15], 94.6%; in assay [16], 100%; in assay [17] it was 96.8%; in [18], 126%.

Values taken from PubChem BioAssay (NCI).
